In PubChem BioAssay (EPA / NIEHS):
Records with an inconclusive call do not appear. The source made the active and inactive calls. How the source made its calls: active means hit-call score of the fitted dose curve at least 0.9, where 1 is the maximum; inconclusive means response in the unintended direction; inactive means score below 0.9.

These compounds were tested against Nuclear receptor subfamily 1 group I member 3 (Homo sapiens) (UniProt Q14994) (assay: ATG_CAR_TRANS: Attagene TRANS-FACTORIAL HepG2 Assay for human Constitutive Androstane Receptor (CAR) (AID 2282969;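 further: activators raise reporter mRNA above DMSO so AC50 marks induction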)). Conditions: HepG2 Attagene TRANS-FACTORIAL CAR reporter.
Experimental: ATG_TRANS is a cell-based, multiplexed-readout assay that uses HepG2, a human liver cell line, with measurements taken at 24 hours after chemical dosing in a 24-well plate.ATG_CAR_TRANS is one of 30 assay component(s) measured or calculated from the ATG_TRANS assay. It is designed to make measurements of mRNA induction, a form of inducible reporter, as detected with fluorescence intensity signals by Reverse transcription polymerase chain reaction (RT-PCR) and Capillary electrophoresis technology.Data from the assay component ATG_CAR_TRANS was analyzed into 1 assay endpoint. This assay endpoint, ATG_CAR_TRANS, was analyzed in the positive analysis fitting direction relative to DMSO as the negative control and baseline of activity. Using a type of inducible reporter, measures of mRNA for gain-of-signal activity can be used to understand the reporter gene at the transcription factor-level as they relate to the gene NR1I3. Furthermore, this assay endpoint can be referred to as a primary readout, because this assay has produced multiple assay endpoints where this one serves a reporter gene function. To generalize the intended target to other relatable targets, this assay endpoint is annotated to the nuclear receptor intended target family, where the subfamily is non-steroidal.
Human liver HepG2 cells are transiently transfected with multiple reporter transcription units (MRTUs) in 6-well plates using FuGene 6 reagent (Roche; 3 ml FuGene/1 mg DNA). The MRTU constructs are regulated by a cis-regulating element (promoter). […] A major difference between the CIS and TRANS system is that in CIS activities of endogenous TFs are measured, whereas the TRANS assay evaluates changes in activities of exogenous, chimeric NR-Gal4 proteins. […] At the end of 24 hour incubation, total RNA was isolated using TriZol reagent (Invitrogen). The isolated RNA is then reverse-transcribed using oligo(dT) primer and Mo-MLV reverse transcriptase (Invitrogen) with DNAse I (Ambion) treatment for 30 min. The one-tenth of the produced cDNA was amplified by PCR using Taq DNA polymerase (Invitrogen) and two reporter sequence-specific primers. The PCR products were fluorescently labeled by primer extension with 6-arboxyfluorescein (6-FAM) 5'-labeled reporter sequence-specific primer (2 min at 95 C, 20 s at 68 C and 10 min at 72 C) and these products were digested with 5U of HpaI (New England Biolabs) for 2h at 37 C. The fragments were purified using Qiaquick PCR columns (Qiagen), analyzed on an ABI 3130xL genetic analyzer (Applied Biosystems) with peak positions identified by using a set of X-rhodamine (ROX)-labeled MapMarker1000 molecular weight standards (BioVentures). The raw capillary electrophoresis data was processed using Attagraph software (Attagene).

Sequence of Nuclear receptor subfamily 1 group I member 3 (Homo sapiens) (Q14994 whole entry, looked up): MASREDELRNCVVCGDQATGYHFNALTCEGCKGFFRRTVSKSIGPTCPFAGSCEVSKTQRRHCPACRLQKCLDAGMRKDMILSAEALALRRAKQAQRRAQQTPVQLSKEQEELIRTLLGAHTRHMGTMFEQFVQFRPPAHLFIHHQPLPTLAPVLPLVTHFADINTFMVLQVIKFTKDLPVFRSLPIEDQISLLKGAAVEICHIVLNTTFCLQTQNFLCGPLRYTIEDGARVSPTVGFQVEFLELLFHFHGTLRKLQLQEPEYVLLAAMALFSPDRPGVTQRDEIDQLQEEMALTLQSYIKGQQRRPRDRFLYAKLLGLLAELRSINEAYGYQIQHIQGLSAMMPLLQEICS

Compound | outcome | AC50
O=C1OC(=O)c2c(Cl)c(Cl)c(Cl)c(Cl)c21 | inactive | –
CCCCCCCC(=O)OCC(O)CO (stereo not given) | inactive | –
CC1(C)C(=O)N(Cl)C(=O)N1Br | inactive | –
CCCCSCCCC | inactive | –
CCCCOCC | inactive | –
CC/C=C\CC/C=C/CO | inactive | –
CC(O)C1CCCCC1 (stereo not given) | inactive | –
CCCCCCC(C)(C)S | inactive | –
COc1ccccc1N=Nc1c(S(=O)(=O)O)cc2cc(S(=O)(=O)O)cc(NC(C)=O)c2c1O | inactive | –
CC1(C)CCC[C@]2(C)[C@H]3CCO[C@]3(C)CC[C@@H]12 | inactive | –
c1ccc(CN(Cc2ccccc2)Cc2ccccc2)cc1 | inactive | –
NCCNc1cccc2ccccc12 | inactive | –
CCOc1ccc(N=Nc2ccc(C=Cc3ccc(N=Nc4ccc(OCC)cc4)cc3S(=O)(=O)O)c(S(=O)(=O)O)c2)cc1 | inactive | –
C=C[Si]1(C)O[Si](C)(C=C)O[Si](C)(C=C)O[Si](C)(C=C)O1 (stereo not given) | inactive | –
CCc1ccc(O)c(OC)c1 | inactive | –
C=Cc1ccncc1 | inactive | –
CCCCCCC(CO)CCCC (stereo not given) | inactive | –
CCCCCCOC(=O)CCC | inactive | –
Nc1ccc(N)c2c1C(=O)c1ccccc1C2=O | inactive | –
Cc1ccc(-c2ccccc2)cc1 | inactive | –

Compound | outcome | AC50
O=[N+]([O-])c1ccc(O)cc1C(F)(F)F | inactive | –
NCC1CCCC(CN)C1 (stereo not given) | inactive | –
CCOc1ccc(NC(=O)CC(C)=O)cc1 | inactive | –
c1ccc2cc(Nc3ccc(Nc4ccc5ccccc5c4)cc3)ccc2c1 | inactive | –
OC[C@H]1O[C@@H]2O[C@H]3[C@H](O)[C@@H](O)[C@@H](O[C@H]4[C@H](O)[C@@H](O)[C@@H](O[C@H]5[C@H](O)[C@@H](O)[C@@H](O[C@H]6[C@H](O)[C@@H](O)[C@@H](O[C@H]7[C@H](O)[C@@H](O)[C@@H](O[C@H]8[C@H](O)[C@@H](O)[C@@H](O[C@H]9[C@H](O)[C@@H](O)[C@@H](O[C@H]1[C@H](O)[C@H]2O)O[C@@H]9CO)O[C@@H]8CO)O[C@@H]7CO)O[C@@H]6CO)O[C@@H]5CO)O[C@@H]4CO)O[C@@H]3CO | inactive | –
O=C(O)CCCCCCCCC(=O)O | inactive | –
CCCCCCCCN1CCCC1=O | inactive | –
CCCC(=O)OC(C)(C)Cc1ccccc1 | inactive | –
N#Cc1cscn1 | inactive | –
CCOCCOCCOCC | inactive | –
C=CCN(CC=C)CC=C | inactive | –
FC(F)(F)COCC(F)(F)F | inactive | –
CCCCCCCC/C=C\CCCCCCCC(=O)OCC | inactive | –
CC(=O)NCCO | inactive | –
CCCOC(=O)c1c(Cl)c(Cl)c(Cl)c(Cl)c1C(=O)OCCC | inactive | –
CC(C)(C)C1=CC(=O)C(C(C)(C)C)=CC1=O | – | 20.1 µM (active)
C#CC(C)N(C)C(=O)Nc1ccc(Cl)cc1 (stereo not given) | inactive | –
O=CCc1ccccc1 | inactive | –
Oc1ccc2cc(SSc3ccc4cc(O)ccc4c3)ccc2c1 | inactive | –
Cc1c(C2(c3cc(Br)c(O)c(Br)c3C)OS(=O)(=O)c3ccccc32)cc(Br)c(O)c1Br | inactive | –
